Compounds without any hit were thinned out: in the full panel of roughly 79,000, 15% have a hit. Unmarked numbers belong to inactive results. Activity calls are given as the source filed them. Cut-off read from the data, not from the text of the source: active = growth inhibition above about 70%; inactive = the rest.
Key:
[1] = NCI Yeast Anticancer Drug Screen. Data for the rad52 strain (AID 147);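 note: 0% = growth of vehicle-treated control cultures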; conditions: S. cerevisiae rad52 mutant growth inhibition, stronger effect = higher value
Outline: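 Read-out: growth inhibition versus vehicle-treated controls. Cells were a DNA repair-deficient yeast strain treated with compounds.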

[2] = NCI Yeast Anticancer Drug Screen. Data for the wt1 strain (AID 149);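 note: 0% = growth of vehicle-treated wt1 cultures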; conditions: S. cerevisiae wt1 strain (SPY 50644) growth inhibition, stronger effect = higher value
Outline: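 wt1 strain grown with compound or vehicle; inhibition taken from the growth difference.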

[3] = NCI Yeast Anticancer Drug Screen. Data for the rad50EPP+ strain (AID 151);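 note: 0% = growth of vehicle-treated control cultures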; conditions: S. cerevisiae rad50 mutant strain, stronger effect = higher value
Outline: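 Growth inhibition read against vehicle controls in rad50EPP+ yeast, a strain altered in DNA damage repair, after compound exposure.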

[4] = NCI Yeast Anticancer Drug Screen. Data for the mgt1 strain (AID 153); conditions: S. cerevisiae mgt1 mutant growth inhibition, stronger effect = higher value
Outline: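 mgt1 yeast grown with test compound; read-out is growth inhibition versus vehicle-treated cultures.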

[5] = NCI Yeast Anticancer Drug Screen. Data for the rad50 strain (AID 155);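 note: 0% = growth of vehicle-only cultures of the same strain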; conditions: S. cerevisiae rad50 strain growth inhibition, stronger effect = higher value
Outline: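 DNA repair mutant yeast, compound exposure, growth read-out; inhibition is taken relative to vehicle.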

[6] = NCI Yeast Anticancer Drug Screen. Data for the mec2-1 strain (AID 157); conditions: S. cerevisiae mec2-1 strain, stronger effect = higher value
Outline: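 Yeast mec2-1 mutant treated with compound. Readout: growth inhibition vs vehicle controls.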

[7] = NCI Yeast Anticancer Drug Screen. Data for the rad14 strain (AID 159);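 note: 0% = growth of vehicle-treated control cultures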; conditions: S. cerevisiae rad14 strain growth inhibition, stronger effect = higher value
Outline: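 DNA repair-defective yeast, compound-exposed; % growth inhibition derived by comparison with vehicle-treated controls.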

[8] = NCI Yeast Anticancer Drug Screen. Data for the sgs1 mgt1 strain (AID 161);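 note: 0% = growth of cultures given vehicle only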; conditions: S. cerevisiae sgs1 mgt1 strain, stronger effect = higher value
Outline: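 Test agents were incubated with a DNA-repair-mutant yeast strain. Growth was then read and compared against vehicle-treated controls.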

[9] = NCI Yeast Anticancer Drug Screen. Data for the cln2 rad14 strain (AID 165);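 note: 0% = growth equal to vehicle treated cultures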; conditions: S. cerevisiae cln2 rad14 strain, stronger effect = higher value
Outline: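 cln2 rad14 yeast strain; compound exposure; growth inhibition read vs vehicle controls.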

[10] = NCI Yeast Anticancer Drug Screen. Data for the bub3 strain (AID 167); conditions: S. cerevisiae bub3 mutant strain, stronger effect = higher value
Outline: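 In this screen, a yeast mutant lacking normal mitotic checkpoint function is challenged with compound. Relative growth versus vehicle gives the inhibition value.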

[11] = NCI Yeast Anticancer Drug Screen. Data for the wt2 strain (AID 169);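 note: 0% = growth of vehicle-treated yeast cultures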; conditions: S. cerevisiae wt2 strain growth inhibition, stronger effect = higher value
Outline: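 Read-out: growth inhibition versus vehicle-treated control cultures after compound exposure of the yeast strain.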

[12] = NCI Yeast Anticancer Drug Screen. Data for the mlh1 strain (AID 171);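 note: 0% = growth of vehicle-treated control cultures of the same strain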; conditions: S. cerevisiae mlh1 strain growth inhibition, stronger effect = higher value
Outline: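 Read-out: growth inhibition versus vehicle controls. Strain: engineered yeast with a defined DNA repair or cell cycle defect, compound-treated.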

[13] = NCI Yeast Anticancer Drug Screen. Data for the sgs1 strain (AID 173);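 note: 0% = growth of vehicle-only control cultures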; conditions: S. cerevisiae sgs1 mutant, stronger effect = higher value
Outline: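 Read-out: yeast growth inhibition relative to vehicle controls, following compound exposure of a strain with a defined DNA repair/cell cycle alteration.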

[14] = NCI Yeast Anticancer Drug Screen. Data for the mlh1 rad18 strain (AID 175); conditions: S. cerevisiae mlh1 rad18 strain growth inhibition, stronger effect = higher value
Outline: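 Yeast w/ defined DNA-repair lesions; compound exposure; growth vs vehicle controls → % inhibition.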

[15] = NCI Yeast Anticancer Drug Screen. Data for the rad18 strain (AID 177); conditions: S. cerevisiae rad18 mutant growth inhibition, stronger effect = higher value
Outline: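 Readout: growth inhibition vs vehicle controls. Cells: genetically altered yeast strain, DNA repair defect.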

[16] = at 5.0 µM (retest, dose inferred, filed as 0.5)
[17] = at 50.0 µM (retest, dose inferred, filed as 5.0)

c1ccc2c(c1)NC(NC1Nc3ccccc3N1)N2
growth inhibition ([1]; at 1.2 µM): 0%
growth inhibition ([1]; at 3.7 µM): 4%
growth inhibition ([1]; at 11.0 µM): 6%
growth inhibition ([1]; at 33.0 µM): 19%
growth inhibition ([1]; at 100.0 µM): 31%
growth inhibition ([2]; at 1.2 µM): 0%
growth inhibition ([2]; at 3.7 µM): 5%
growth inhibition ([2]; at 11.0 µM): 4%
growth inhibition ([2]; at 33.0 µM): 9%
growth inhibition ([2]; at 100.0 µM): 19%
growth inhibition ([3]; at 1.2 µM): 9%
growth inhibition ([3]; at 3.7 µM): 23%
growth inhibition ([3]; at 11.0 µM): 34%
growth inhibition ([3]; at 33.0 µM): 38%
growth inhibition ([3]; at 100.0 µM): 48%
growth inhibition ([4]; at 1.2 µM): -4%
growth inhibition ([4]; at 3.7 µM): -7%
growth inhibition ([4]; at 11.0 µM): -4%
growth inhibition ([4]; at 33.0 µM): 0%
growth inhibition ([4]; at 100.0 µM): 10%
growth inhibition ([5]; at 1.2 µM): 1%
growth inhibition ([5]; at 3.7 µM): 5%
growth inhibition [5, 16]: 9%
growth inhibition ([5]; at 11.0 µM): 8%
growth inhibition ([5]; at 33.0 µM): 23%
growth inhibition [5, 17]: 67%
growth inhibition ([5]; at 50.0 µM): 41.5%
growth inhibition ([5]; at 100.0 µM): 40%
growth inhibition ([6]; at 1.2 µM): 5%
growth inhibition ([6]; at 3.7 µM): 7%
growth inhibition [6, 16]: -3%
growth inhibition ([6]; at 11.0 µM): 10%
growth inhibition ([6]; at 33.0 µM): 16%
growth inhibition [6, 17]: 16%
growth inhibition ([6]; at 50.0 µM): 9.05%
growth inhibition ([6]; at 100.0 µM): 20%
growth inhibition ([7]; at 1.2 µM): -4%
growth inhibition ([7]; at 3.7 µM): -1%
growth inhibition ([7]; at 11.0 µM): 3%
growth inhibition ([7]; at 33.0 µM): 12%
growth inhibition ([7]; at 100.0 µM): 26%
growth inhibition [8, 16]: -4%
growth inhibition [8, 17]: 66%
growth inhibition ([8]; at 50.0 µM): 15.7%
growth inhibition [9, 16]: 13%
growth inhibition [9, 17]: 32%
growth inhibition ([9]; at 50.0 µM): -21.1%
growth inhibition ([10]; at 1.2 µM): -2%
growth inhibition ([10]; at 3.7 µM): -4%
growth inhibition [10, 16]: 19%
growth inhibition ([10]; at 11.0 µM): -2%
growth inhibition ([10]; at 33.0 µM): -2%
growth inhibition [10, 17]: 70% (active)
growth inhibition ([10]; at 50.0 µM): 10.8%
growth inhibition ([10]; at 100.0 µM): -10%
growth inhibition ([11]; at 1.2 µM): 0%
growth inhibition ([11]; at 3.7 µM): 0%
growth inhibition ([11]; at 11.0 µM): 0%
growth inhibition ([11]; at 33.0 µM): 8%
growth inhibition ([11]; at 100.0 µM): 19%
growth inhibition ([12]; at 1.2 µM): 3%
growth inhibition ([12]; at 3.7 µM): 1%
growth inhibition ([12]; at 11.0 µM): 4%
growth inhibition ([12]; at 33.0 µM): 10%
growth inhibition ([12]; at 100.0 µM): 14%
growth inhibition ([13]; at 1.2 µM): 0%
growth inhibition ([13]; at 3.7 µM): 3%
growth inhibition ([13]; at 11.0 µM): 9%
growth inhibition ([13]; at 33.0 µM): 12%
growth inhibition ([13]; at 100.0 µM): 16%
growth inhibition [14, 16]: 25%
growth inhibition [14, 17]: 81% (active)
growth inhibition ([14]; at 50.0 µM): 27.6%
growth inhibition ([15]; at 1.2 µM): 3%
growth inhibition ([15]; at 3.7 µM): 10%
growth inhibition ([15]; at 11.0 µM): 29%
growth inhibition ([15]; at 33.0 µM): 49%
growth inhibition ([15]; at 100.0 µM): 64%

COc1ccc(/C=C2\SC(=S)N(/C=C/c3nc4ccccc4[nH]c3=O)C2=O)cc1OC
growth inhibition ([1]; at 1.2 µM): 7%
growth inhibition ([1]; at 3.7 µM): 10%
growth inhibition ([1]; at 11.0 µM): 26%
growth inhibition ([1]; at 33.0 µM): 61%
growth inhibition ([1]; at 100.0 µM): 86% (active)
growth inhibition ([2]; at 1.2 µM): 3%
growth inhibition ([2]; at 3.7 µM): 5%
growth inhibition ([2]; at 11.0 µM): 10%
growth inhibition ([2]; at 33.0 µM): 40%
growth inhibition ([2]; at 100.0 µM): 90% (active)
growth inhibition ([3]; at 1.2 µM): 1%
growth inhibition ([3]; at 3.7 µM): 3%
growth inhibition ([3]; at 11.0 µM): 21%
growth inhibition ([3]; at 33.0 µM): 50%
growth inhibition ([3]; at 100.0 µM): 63%
growth inhibition ([4]; at 1.2 µM): -1%
growth inhibition ([4]; at 3.7 µM): 3%
growth inhibition ([4]; at 11.0 µM): 30%
growth inhibition ([4]; at 33.0 µM): 76% (active)
growth inhibition ([4]; at 100.0 µM): 94% (active)
growth inhibition ([5]; at 1.2 µM): -2%
growth inhibition ([5]; at 3.7 µM): -5%
growth inhibition [5, 16]: -12%
growth inhibition ([5]; at 11.0 µM): 12%
growth inhibition ([5]; at 33.0 µM): 61%
growth inhibition [5, 17]: 46%
growth inhibition ([5]; at 50.0 µM): 57.2%
growth inhibition ([5]; at 100.0 µM): 85% (active)
growth inhibition ([6]; at 1.2 µM): 3%
growth inhibition ([6]; at 3.7 µM): 5%
growth inhibition [6, 16]: -17%
growth inhibition ([6]; at 11.0 µM): 17%
growth inhibition ([6]; at 33.0 µM): 66%
growth inhibition [6, 17]: 45%
growth inhibition ([6]; at 50.0 µM): 68.1%
growth inhibition ([6]; at 100.0 µM): 91% (active)
growth inhibition ([7]; at 1.2 µM): 3%
growth inhibition ([7]; at 3.7 µM): 4%
growth inhibition ([7]; at 11.0 µM): 26%
growth inhibition ([7]; at 33.0 µM): 64%
growth inhibition ([7]; at 100.0 µM): 90% (active)
growth inhibition [8, 16]: -7%
growth inhibition [8, 17]: 57%
growth inhibition ([8]; at 50.0 µM): 87% (active)
growth inhibition [9, 16]: -30%
growth inhibition [9, 17]: 26%
growth inhibition ([9]; at 50.0 µM): 32.5%
growth inhibition ([10]; at 1.2 µM): 4%
growth inhibition ([10]; at 3.7 µM): 4%
growth inhibition [10, 16]: -14%
growth inhibition ([10]; at 11.0 µM): 19%
growth inhibition ([10]; at 33.0 µM): 52%
growth inhibition [10, 17]: 4%
growth inhibition ([10]; at 50.0 µM): 70.3% (active)
growth inhibition ([10]; at 100.0 µM): 85% (active)
growth inhibition ([11]; at 1.2 µM): 1%
growth inhibition ([11]; at 3.7 µM): 3%
growth inhibition ([11]; at 11.0 µM): 28%
growth inhibition ([11]; at 33.0 µM): 80% (active)
growth inhibition ([11]; at 100.0 µM): 94% (active)
